# AmpC inh detg: qHTS Inhibitors of AmpC Beta-Lactamase (assay with detergent); P00811; 0.041% of 370,000 active; Potency, µM (titrated, usually from 114 µM), inactives show top-dose activity change, negative = inhibition, actives largely listed as inhibitors; AmpC hydrolysis of nitrocefin, absorbance 480 nm, 0.01% Triton;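 note: 0% = no-compound wells and -100% = no-enzyme wells; nearly all actives have a fitted effect of over 25% in size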
#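 AmpC (5.3 nM in the dispensed reagent) in 20 mM phosphate pH 7.0 with 0.01% (detergent screen) or 0.0001% Triton X-100 was preincubated with compounds for 15 min at room temperature. Nitrocefin was then added from an 800 uM solution, and hydrolysis was followed at 480 nm.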
# AmpC inh no detg: qHTS Inhibitors of AmpC Beta-Lactamase (assay without detergent); P00811; AmpC nitrocefin hydrolysis, absorbance 480 nm, 0.0001% Triton; Potency, µM (top dose mostly 57.1 µM), for the others: top-dose activity change, negative = inhibition, actives largely listed as inhibitors; 0.52% of 330,000 active; AID 485341, 2010;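 note: plate controls were no compound for no effect and no enzyme for full effect; nearly all actives have a fitted effect of over 20% in size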
#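 20 mM phosphate pH 7.0 + 0.01% (detergent screen) or 0.0001% Triton X-100; 5.3 nM AmpC reagent; cpd preinc 15 min RT; nitrocefin (800 uM stock) to start; A480 q20 s × 4 min; Activity was normalised to no-enzyme and no-compound control wells.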
# RE007 growth inh: qHTS Assay for Inhibitors of the HIV-1 protein Vpr | S. pombe RE007 Vpr strain, BacTiter-Glo ATP luminescence, 24 h | Potency, µM (top dose mostly 92.2 µM), inactives show at the top dose activity change, negative = less growth, usual class: inhibitors | 0.21% of 360,000 active; active = well fitted falling curve with a large enough effect; inconclusive = small, poorly fitted or top-dose-only effect; inactive = no such curve, though single readings can be large or run the other way; note: nearly all actives have a fitted effect of over 50% in size
#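 Fission yeast RE007 carrying one integrated HIV-1 vpr copy, seeded at OD 0.01 in PMG+AL medium with 23 nL pinned compound. Grown 24 h at 30 degrees; viability read by BacTiter-Glo luminescence after 5 min.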
# FBPA Giardia inh: qHTS Assay for Inhibitors of Fructose-1,6-bisphosphate Aldolase from Giardia Lamblia. 0.71% of 290,000 active. A8B2U2. purified Giardia FBPA. Potency, µM (titrated, usually from 59.6 µM), without a hit: at the top dose activity, negative = inhibition, hits mostly inhibitors. AID 2451, 2010; note: nearly all actives have a fitted effect of over 55% in size
# Target sequence (A8B2U2 whole entry, looked up): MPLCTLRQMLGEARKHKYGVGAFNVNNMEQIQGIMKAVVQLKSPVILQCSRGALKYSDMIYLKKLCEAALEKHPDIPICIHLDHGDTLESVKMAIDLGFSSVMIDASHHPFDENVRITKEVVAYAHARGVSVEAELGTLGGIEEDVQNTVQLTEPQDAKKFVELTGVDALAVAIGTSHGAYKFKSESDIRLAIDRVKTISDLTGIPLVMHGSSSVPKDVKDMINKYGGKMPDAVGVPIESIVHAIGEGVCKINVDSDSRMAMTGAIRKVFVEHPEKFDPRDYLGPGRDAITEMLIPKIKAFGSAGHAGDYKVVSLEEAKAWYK
#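 Giardia FBPA (40 nM reagent) was preincubated 10 min at RT with compound (up to 57.5 uM final), then substrate plus GAPDH/TPI/NAD/arsenate coupling system with diaphorase/resazurin was added; resorufin fluorescence (525/598 nm) was read after 20 min.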
# Sm TGR block: qHTS Assay for the Inhibitors of Schistosoma Mansoni Peroxiredoxins; Schistosoma mansoni thioredoxin glutathione reductase (TGR), Q962Y6; purified TGR, DTNB reduction, TNB absorbance 405 nm; Potency, µM (series often up to 114 µM), without a hit: at the highest dose activity change, negative = inhibition, hits mostly inhibitors; 3% of 360,000 active; AID 485364, 2010; note: nearly all actives have a fitted effect of over 60% in size
#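 Kinetic colorimetric format: TGR-catalysed, NADPH-driven DTNB reduction monitored via TNB absorbance. Enzyme dispensed at 20 nM; compound exposure 15 min at room temperature before reaction start.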
# * = called active by the depositor; ? = inconclusive; · = no result given; [ ] = remark or other dose. An excerpt weighted towards active compounds, which were near 3.4% of everything screened. Unless noted, calls come from the whole dose curve; as a rule, active = well fitted curve in the direction sought with a large enough effect; inconclusive = small, poorly fitted or top-dose-only effect, or another doubt; inactive = no such curve, though single readings can be large; an effect the other way counts as inactive or inconclusive. Unless noted, % is set by controls: 0 for no effect and ±100 for the full control effect; potency is the fitted concentration of half-maximal effect.
SMILES,AmpC inh detg,AmpC inh no detg,RE007 growth inh,FBPA Giardia inh,Sm TGR block
c1ccc(-c2noc(C3CCCCC3)n2)nc1,-2%,-18%,35µM*,0%,-4%
CN(CCc1ccccn1)Cc1ccc(Cl)c(Cl)c1,0%,14%,-22%,?,-2%
O=C(NNC(=O)c1ccc(NC(=O)c2ccccc2)cc1)c1ccc(F)cc1,?,-31%,-3%,-7%,-19%
COc1ccc(Cn2nnnc2CN(Cc2cc3cc(C)ccc3[nH]c2=O)C2CCCC2)cc1,?,-33%,2%,-26%,35µM*
CCOC(=O)C1=C(C)OC(N)=C(C#N)C1c1ccsc1 (centres undefined),-4%,-16%,-2%,?,?
CCCCOc1ccc(C(=O)CCN2CCOCC2)cc1,-9%,57%,?,-2%,2µM*
COc1ccc(NC(=O)C2CCC2)cc1S(=O)(=O)N1CCOCC1,-5%,-20%,3%,·,-2%
Cc1[nH]c2ccccc2c1/C=N/Nc1ccccn1,4%,-12%,·,-3%,-14%
Cc1cc(OC(C)C(=O)N(Cc2ccco2)Cc2ccccc2F)cc(C)c1Cl (centres undefined),22%,·,·,·,6%
CS(=O)(=O)N(CC(=O)N1CCCC1)Cc1ccc(F)cc1,-1%,-5%,0%,13%,40µM*
CC1(C)CC2CC(C)(CN2/C=C2/CCCCC2=O)C1 (centres undefined),-1%,11%,2%,-6%,35µM*
O=C(COC(=O)c1cccc(S(=O)(=O)N2CCc3ccccc32)c1)NCc1ccco1,-5%,-20%,22%,-9%,-30%
O=C(OCCN1CCOCC1)c1cccc(F)c1,9%,-21%,8%,-21%,15%
CSCCC1C(C#N)=C(N)Oc2n[nH]c(-c3cccs3)c21 (centres undefined),-1%,-37%,-17%,-26%,13µM*
Cc1cc(=O)[nH]c(N/N=C/c2cccc([N+](=O)[O-])c2)n1,-10%,-4%,·,?,-20%
COc1cccc(C(Nc2ccccn2)c2oc(CO)cc(=O)c2O)c1 (centres undefined),-13%,-25%,21%,?,3.2µM*
CCc1cccc2c(C(=O)COC(=O)c3ccccc3)c[nH]c12,?,-31%,-9%,-1%,-10%
COc1ccc2c(ccc[n+]2CC(=O)c2ccccc2)c1,0%,-21%,3%,13%,-2%
Cc1c(NC2=C(Cl)C(=O)N(c3ccccc3Cl)C2=O)c(=O)n(-c2ccccc2)n1C,-8%,-18%,·,8%,40µM*
Cc1c2c(c(O)c3c(O)cccc13)C(=O)O[C@H]2C1C(N(C)C)C(O)=C(C(N)=O)C(=O)[C@H]1O (some centres undefined),·,·,·,10µM*,·
COc1ccc2[nH]c(C)c(C(=O)CN(C)C)c2c1,-13%,2%,6%,-1%[12.9 µM],40µM*
CC(=O)Nc1ccc(NC(=O)CSc2ccc(-c3cccs3)nn2)cc1,-14%,-40%,9%,0%,-7%
CCSc1nnc(-c2ccncc2)o1,?,-8%,8%,·,6%
CC(C)C(C)NC(=O)CSc1nc2scc(-c3ccco3)c2c(=O)n1-c1ccccc1 (centres undefined),-6%,20%,-5%,-14%,25µM*
CNc1oc(-c2ccc(OCc3ccccc3)cc2)nc1C#N,-2%,-20%,5%,-3%,-13%
Cn1cnc([N+](=O)[O-])c1Sc1nnc(-c2cccnc2)n1C,-5%,-17%,2%,2%,0.45µM*
CC(=O)NS(=O)(=O)c1ccc(NC(=O)/C=C/c2cn(-c3ccccc3)nc2-c2ccccc2)cc1,-9%,-54%,·,-4%,-10%
COc1ccc2cc(CN(CCc3ccccc3)Cc3nnnn3Cc3ccco3)c(=O)[nH]c2c1,-7%,27%,29%,-9%,?

# Screening data: PubChem, National Center for Advancing Translational Sciences (NCATS)
